Assay outcomes (PubChem BioAssay)
HTT ATP protect – qHTS Multiplex Assay to Identify Dual Action Probes in a Cell Model of Huntington: Cytoprotection (ATP); PC12 HTT-Q103 induced, cytoprotection, ATP luminescence, 40 h; Potency, µM (titrated, usually from 56.4 µM), for the others: cytoprotection (ATP increase), usual class: activators; 230,000 tested, 0.14% active; AID 1471, 2008; active means well fitted curve in the direction sought with a large enough effect; inconclusive means small, poorly fitted or top-dose-only effect, or another doubt; inactive means no such curve, though single readings can be large; an effect the other way counts as inactive or inconclusive; further: % of control where 0% means no effect; nearly all actives have a fitted effect of over 45% in size
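PC12 cells with ecdysone-inducible HTT exon 1 Q103-GFP, induced with 100 nM tebufenozide and co-treated with library compounds in a dose series (1536-well, 1500 cells/well). Cytoprotection read as ATP content by ATPlite luminescence.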
ALDH1A1 block – qHTS Assay for Inhibitors of Aldehyde Dehydrogenase 1 (ALDH1A1) | 220,000 tested, 7.3% active | Aldehyde dehydrogenase 1A1 (Homo sapiens), P00352 | Purified ALDH1A1, NADH fluorescence, propionaldehyde substrate | Potency, µM (doses to about 75.3 µM), for inactives: top-dose activity, negative = inhibition, most hits filed as inhibitors | AID 1030, 2008;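 further: plate controls were no enzyme wells and a reference inhibitor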
JMJD2E inh – qHTS Assay for Inhibitors of Human Jumonji Domain Containing 2E (JMJD2E); 230,000 tested, 1.6% active; JMJD2E catalytic domain, FDH-coupled NADH fluorescence (FDH is formaldehyde dehydrogenase); Lysine-specific demethylase 4E (Homo sapiens), B2RXH2; AID 2147, 2009; Potency, µM (top dose mostly 57.1 µM), without a hit: top-dose activity change, negative = inhibition, usual class: inhibitors;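 further: 0% = wells with enzyme and -100% = buffer wells without enzyme; nearly all actives have a fitted effect of over 50% in size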
Target sequence (B2RXH2 1-337 limits assumed): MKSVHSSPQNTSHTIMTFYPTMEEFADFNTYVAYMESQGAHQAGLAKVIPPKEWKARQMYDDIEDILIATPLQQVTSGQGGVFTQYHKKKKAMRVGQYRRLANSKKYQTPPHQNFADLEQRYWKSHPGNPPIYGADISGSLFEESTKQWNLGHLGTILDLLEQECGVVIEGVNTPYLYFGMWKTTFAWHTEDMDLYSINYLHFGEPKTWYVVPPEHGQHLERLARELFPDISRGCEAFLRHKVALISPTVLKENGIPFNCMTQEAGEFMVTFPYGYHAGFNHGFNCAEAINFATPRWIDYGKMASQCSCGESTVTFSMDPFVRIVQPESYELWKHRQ
HPGD inh – qHTS Assay for Inhibitors of HPGD (15-Hydroxyprostaglandin Dehydrogenase); purified HPGD, NADH fluorescence kinetic, PGE2 substrate; Potency, µM, without a hit: at the top dose activity change, negative = inhibition, usual class: inhibitors; 150,000 tested, 4.3% active; AID 894, 2007; 15-hydroxyprostaglandin dehydrogenase [NAD(+)] (Homo sapiens), P15428; further: on the % scale 0 is the no-effect control and ±100 the full control effect
Target sequence (P15428 whole entry, looked up): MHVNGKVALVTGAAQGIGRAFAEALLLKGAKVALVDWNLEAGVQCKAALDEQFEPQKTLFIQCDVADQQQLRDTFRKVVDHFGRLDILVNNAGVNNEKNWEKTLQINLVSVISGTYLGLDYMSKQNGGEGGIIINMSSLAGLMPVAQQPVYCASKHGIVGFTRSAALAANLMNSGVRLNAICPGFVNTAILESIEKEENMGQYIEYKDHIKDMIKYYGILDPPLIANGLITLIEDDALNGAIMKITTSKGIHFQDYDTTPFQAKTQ
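20 nM HPGD preincubated 15 min at room temperature with compound in 50 mM Tris-HCl pH 8, 0.01% Tween 20. Started with 1 mM NAD+ and 30 uM prostaglandin E2; NADH fluorescence (360/450 nm) read 5 times over 30-s intervals, last minus first.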
HttQ103 aggreg – qHTS Multiplex Assay to Identify Dual Action Probes in a Cell Model of Huntington: Aggregate Formation (GFP) | Potency, µM (doses to about 46.1 µM), for the others: top-dose activity change, negative = inhibition, actives largely listed as inhibitors | PC12 HttQ103-GFP aggregates, Acumen cytometry, 40 h | 220,000 tested, 1.1% active | AID 1688, 2009; active means well fitted curve in the direction sought with a large enough effect; inconclusive means small, poorly fitted or top-dose-only effect, or another doubt; inactive means no such curve, though single readings can be large; an effect the other way counts as inactive or inconclusive; further: on the % scale 0 is the no-effect control and ±100 the full control effect; nearly all actives have a fitted effect of over 60% in size
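Read-out: GFP aggregate count by laser scanning cytometer (488 nm excitation, 500-530 nm emission, 1–25 µm objects >6 SD above background). Cells: PC12, inducible HTTex1-Q103-GFP, 100 nM tebufenozide; compounds titrated.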
LMNA splice mod – qHTS Assay for Modulators of Lamin A Splicing | HeLa LMNA splicing GFP/RFP minigene ratio, 48 h | Potency, µM (series often up to 46.1 µM), for inactives: at the top dose ratio change, negative = inhibition, hits mostly inhibitors | 200,000 tested, 0.01% active; active means well fitted inhibition curve with a large enough effect in the signal ratio, with a control signal flat, not every such curve was filed as active; inconclusive means small, poorly fitted or top-dose-only effect, or effect the other way, or a change in a side signal; the % refers to the signal ratio; further: on the % scale 0 is the no-effect control and ±100 the full control effect
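S3 HeLa cells stably expressing lamin A-EGFP splicing minigene plus DsRed2, 600 cells/well, 48 h compound exposure at 37C. Laser-scanning cytometry; analysed as GFP (500-530 nm)/RFP (575-640 nm) total intensity ratio; 0.5% DMSO vehicle.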
An asterisk follows results filed as active; ? = inconclusive; . = no result given; ! = a repeat was not active; [ ] = dose if it differs, or a comment. Compounds with a hit are over-represented: about 9.2% of the library has one in this group of screens. Unless noted, the call rests on the fitted dose curve; in most records, active means well fitted inhibition curve with a large enough effect (not every such curve was filed as active); inconclusive means small, poorly fitted or top-dose-only effect, or another doubt; inactive means no such curve, though single readings can be large or run the other way. Potency means the concentration at half of the fitted maximal effect.

SMILES	HTT ATP protect	ALDH1A1 block	JMJD2E inh	HPGD inh	HttQ103 aggreg	LMNA splice mod
Cc1cccc(/C=C2\CCC(=C3SCCCS3)C2=O)c1	-59.8%	8.91µM*	-3.2%	-28.5%	6.5%	0.9%
COc1cccc(CN2CCN(Cc3nc(-c4cccs4)oc3C)CC2CCO)c1 (configuration not stated)	-27.6%	-13.4%	?	.	7.0%	.
COc1ccc(NC(=O)C2CCC(N3C(=O)C4C5C=CC(C5)C4C3=O)CC2)cc1 (configuration not stated)	5.2%	7.94µM*	1.3%	-2.2%	?	-10.9%
COc1ccccc1NC(=O)C1C2C=CC(O2)C1C(=O)O (configuration not stated)	-28.2%[10 µM]	?	?	-11.1%	-10.8%	8.4%
CCOc1ccc(OCC)c(Nc2cc(C)nc3ncnn23)c1	-17.9%	1.4%	5.2%	4.47µM*	6.1%	-20.0%
COc1ccccc1N1C(=O)[C@@H]2[C@H](C1=O)[C@H](C(=O)c1ccc(OC(C)=O)cc1)N1N=CC=C[C@@H]21	0.8%[10 µM]	.	-24.4%	.	-13.9%[9.22 µM]	.
Cc1cc(C=O)c(C)n1-c1ccc(N2CCOCC2)cc1	16.6%[10 µM]	3.16µM*	-1.0%	0.2%	-4.0%	?
Nc1ccc(N=Nc2ccc(-c3ccc(O)cc3)cc2)c2ccc(S(=O)(=O)O)cc12	-8.5%[10 µM]	0.6%[13.5 µM]	.	-7.3%	.	.
CN(C)S(=O)(=O)Nc1ccccc1C(N)=O	-7.4%	?	?	?	3.55µM*	-1.2%
COc1ccc(CCNC(=O)COc2ccccc2[N+](=O)[O-])cc1OC	-3.2%[10 µM]	.	-3.3%	.	3.7%[9.22 µM]	.
O=C(CNc1ccc2ccccc2c1)N/N=C/c1cc2ccccc2nc1Cl	.	22.4µM*	?	-12.7%	18.9%	?
CN=C1S/C(=C\c2cc(C)n(-c3ccccc3F)c2C)C(=O)N1C	-15.1%[10 µM]	17.8µM*	?	22.4µM*	?	?
CS(=O)(=O)Nc1ccc(C(=O)N2CCc3ccccc3C2)cc1	14.5%[10 µM]	-4.7%	-3.6%	.	0.6%[9.22 µM]	?
CCOc1ccc(-c2cc(CCCC(=O)NCCCOC)no2)cc1	-24.6%	-10.8%	-3.9%	-14.9%	-4.8%	11.2%
S=C(N=Nc1ccccc1)NNc1ccccc1	.	11.2µM*	-17.0%	?	13.4%	-6.5%
O=C1C(=C2SCCCS2)CC/C1=C\c1ccc(F)cc1	-105.3%	4.8%	4.2%	-6.9%	-4.2%	14.1%
CO[C@H]1COC(=O)[C@@H](Cc2ccccc2)NC(=O)[C@@H](C)COC(=O)CCC[C@@H]1C	?	6.1%[13.5 µM]	.	.	.	.
Cc1cc(N/N=C/c2ccc(O)c(C)c2O)nc(-c2ccccc2O)n1	25.4%[10 µM]	-2.4%	25.1µM*	-13.4%	15.8µM*	?
NC(=S)NNc1cccc(Cl)c1	16.9%	1.58µM*	-6.7%	-21.7%	13.8%	8.5%
Cc1c(C(=O)Nc2ccc(-n3c(C)nc4ccccc4c3=O)cc2)cccc1[N+](=O)[O-]	.	.	.	.	.	15.4%[46 µM]
Oc1c(CN2CCN(c3ccccc3)CC2)cc(Br)c2cccnc12	-0.9%[10 µM]	1.7%[13.5 µM]	?	-8.0%	-2.2%[9.22 µM]	.
O=C(Cc1ccc(Cl)c(Cl)c1)OCCN1CCCC1	0.4%[1.9 µM]	?	?	-19.4%	.	-24.2%
CCC1(C)Nc2ccccc2C(=O)N1O (configuration not stated)	0.3%	-5.0%	?	25.1µM*	-18.5%	1.8%
FC(F)(F)c1cnc(NNC(=S)Nc2cccnc2)c(Cl)c1	-112.6%	2.24µM*	5.9%	.	?	?
O=C(Cc1cccs1)N/N=C\c1ccc([N+](=O)[O-])s1	-108.2%	12.6µM*	-19.5%	.	?	6.8%[46 µM]
SMILES	HTT ATP protect	ALDH1A1 block	JMJD2E inh	HPGD inh	HttQ103 aggreg	LMNA splice mod
COc1cccc(CN=CC2=C(O)CC(C)(C)CC2=O)c1OC	-0.8%	?	-6.3%	?	-6.4%	-15.0%
O=C(NCCNC[C@@H](O)COc1ccc(O)cc1)N1CCOCC1	-35.1%	-10.6%	-11.7%	-15.5%	.	?
COc1ccc(-n2nc3c(c2NC(=O)C2CC2)CS(=O)C3)cc1 (configuration not stated)	-0.9%	-2.6%	0.0%	-4.5%	4.6%	4.2%
O=C(Nc1ccc(F)cc1)C(c1ccccc1)N1CCN(C(=O)c2ccco2)CC1 (configuration not stated)	-15.9%	5.01µM*	2.3%	-17.6%	10.0%	1.4%
CCCN1C(=O)C(NC(=O)c2ccncc2)(C(F)(F)F)C2=C1CC(C)(C)CC2=O (configuration not stated)	-8.5%[0.074 µM]	7.08µM*	-1.4%	-14.0%	-5.7%[9.22 µM]	7.8%
COc1ccc(OC)c(/C=C/C(=O)Nc2ccc(OC)nc2)c1	-10.9%	?	?	.	22.5%	-18.9%[46 µM]
C/C(=N\NC(=O)c1ccccn1)c1ccc(C(=O)O)s1	20.4%[10 µM]	10µM*	-1.5%	.	18.4%[9.22 µM]	.
S=C(c1c[nH]c2ccccc12)N1CCOCC1	-3.2%[10 µM]	20µM*	-27.2%	.	3.7%[9.22 µM]	?
Cc1ccc2cc(CN(Cc3ccc4c(c3)OCO4)Cc3nnnn3Cc3ccco3)c(=O)[nH]c2c1C	16.5%[1.9 µM]	?	?	-23.8%	19.0%	1.5%
COc1cccc(-n2nnc3c(=O)n(CC(=O)N4CCCCC4)cnc32)c1	-25.3%	-2.6%	-2.4%	?	4.1%	2.9%
O=C(CSc1nnc(-c2cccnc2)n1C1CCCCC1)NC1CCCC1	-9.6%[10 µM]	-5.4%	-7.2%	22.4µM*	-5.0%	-16.3%
O=C(Nc1ccc(O)cc1)c1cc(S(=O)(=O)N2CCCC2)ccc1Cl	3.3%	4.47µM*	?	.	-24.9%	?
Cc1cc(C)nc(SCC(=O)NC2=NC(=O)C(C)S2)n1 (configuration not stated)	8.4%[10 µM]	22.4µM*	2.5%	?	-1.9%	5.6%
Cc1cnc(CNc2ncncc2-c2ccc3c(c2)OCO3)cn1	-33.5%	-3.0%	.	.	.	?
COCCn1c(C)cc(C(=O)COc2ccc(C)nc2[N+](=O)[O-])c1C	-14.8%	10µM*	-7.9%	.	32.7%	.
Cc1ccc(NC(=O)CN2CCCN(S(=O)(=O)c3ccc(Br)s3)CC2)cc1	11.1%	20µM*	6.6%	-12.4%	0.0%	?
